Sampled rows, rich in hits. Any-hit rate of the full collection: about 2.3%.
Mcl1-Bid inh – Mcl-1/Bid binding inhibitors, primary screen, biochemical, TR-FRET, 1536-well; TR-FRET Mcl-1/Bid-Dy647 peptide binding; Induced myeloid leukemia cell differentiation protein Mcl-1 (Homo sapiens), Q07820; inhibition, % at 21.7 µM; 0.97% of 220,000 active;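 active = compounds that cut the binding signal by more than half at the single screening dose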;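 note: His-tagged Mcl-1 with europium anti-His antibody binding Bid BH3 peptide; 0% = Mcl-1 plus peptide wells and 100% = peptide-only wells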
MCL1 BIM primary – inhibitors of MCL1 binding to BIM-BH3, primary screen, biochemical, fluorescence polarization | Induced myeloid leukemia cell differentiation protein Mcl-1 (Homo sapiens), Q07820 | GST-MCL1 / FITC-Bim-BH3 fluorescence polarization | inhibition, % at 10.9 µM | 0.68% of 320,000 active;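 active = inhibition above the mean inhibition of all tested compounds plus 3 SD, set per campaign, cut at about 40% in these data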;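 note: 0% = DMSO wells and 100% = unlabeled Bim-BH3 peptide control; higher means more loss of mP so more displacement of Bim peptide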
Bim-Mcl-1 – inhibitors of Bim peptide binding to Mcl-1, primary screen, biochemical, bead-based flow cytometry, multiplex; inhibition, % at 10 µM; 0.1% of 190,000 active; Induced myeloid leukemia cell differentiation protein Mcl-1 (Homo sapiens), Q07820; Bim peptide-Mcl-1 binding; in the data active = inhibition above about 40%;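 note: 0% = no compound tracer wells and 100% = peptide blocker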
GLD-1 RNA inh – GLD-1/TGE RNA complex disruptors, primary screen, biochemical, fluorescence polarization. 0.44% of 320,000 active. purified GLD-1 + fluorescein TGE RNA. Female germline-specific tumor suppressor gld-1 (Caenorhabditis elegans), Q17339. inhibition, % at 5.96 µM;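 active = percent inhibition above a per-plate cutoff, the plate mean of test compounds plus 3 SD, cut at about 30% in these data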;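 note: 0% = DMSO wells with GLD-1 and probe and 100% = wells lacking GLD-1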
Target sequence (Q17339 whole entry, looked up): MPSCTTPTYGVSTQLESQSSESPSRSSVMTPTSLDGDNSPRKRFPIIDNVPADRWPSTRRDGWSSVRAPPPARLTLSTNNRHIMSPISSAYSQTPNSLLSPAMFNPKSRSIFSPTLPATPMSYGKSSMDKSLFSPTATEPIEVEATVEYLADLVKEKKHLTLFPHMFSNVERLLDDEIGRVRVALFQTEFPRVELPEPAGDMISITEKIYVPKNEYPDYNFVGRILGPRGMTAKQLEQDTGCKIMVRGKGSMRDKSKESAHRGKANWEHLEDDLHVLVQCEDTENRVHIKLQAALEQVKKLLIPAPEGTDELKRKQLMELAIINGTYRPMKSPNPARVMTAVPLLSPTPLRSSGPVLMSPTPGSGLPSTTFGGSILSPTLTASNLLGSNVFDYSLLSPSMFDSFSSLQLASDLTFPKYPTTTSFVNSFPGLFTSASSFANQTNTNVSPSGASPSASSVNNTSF
Bcl-xL primary – inhibitors of human Bcl-xL, primary screen, biochemical, fluorescence polarization, HTS. GST-Bcl-xL / FITC-Bim BH3 peptide fluorescence polarization. inhibition, % at 10.9 µM. 0.7% of 320,000 active. AID 2129, 2009;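 active = inhibition above the mean of all tested compounds plus 3 SD, cutoff set per campaign, cut at about 30% in these data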;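 note: 0% = DMSO wells and 100% = unlabeled Bim-BH3 peptide competitor; inhibitors lower millipolarization by displacing the labeled peptide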
Target sequence (Q07817 whole entry, looked up): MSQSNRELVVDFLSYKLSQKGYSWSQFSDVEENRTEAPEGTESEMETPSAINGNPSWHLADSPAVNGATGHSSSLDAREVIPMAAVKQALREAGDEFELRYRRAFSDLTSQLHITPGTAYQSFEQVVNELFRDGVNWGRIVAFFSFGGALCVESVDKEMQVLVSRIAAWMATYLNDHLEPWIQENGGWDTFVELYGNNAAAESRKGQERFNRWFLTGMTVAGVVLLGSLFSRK
Mcl1 Noxa PPI – Mcl-1/Noxa binding inhibitors, primary screen, biochemical, TR-FRET, 1536-well | TR-FRET Mcl-1/Noxa peptide binding, 2 h | 1.5% of 220,000 active | Induced myeloid leukemia cell differentiation protein Mcl-1 (Homo sapiens), Q07820 | inhibition, % at 21.7 µM | AID 1022, 2008;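 active = compounds that cut the protein-peptide binding signal by more than 50% relative to plate controls in a single-dose test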;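 note: His-tagged Mcl-1 with rhodamine Noxa BH3 peptide and terbium anti-His antibody; 0% = Mcl-1 plus Noxa peptide wells and 100% = peptide-only wells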
An asterisk follows results filed as active; . = no result shown.

SMILES | Mcl1-Bid inh | MCL1 BIM primary | Bim-Mcl-1 | GLD-1 RNA inh | Bcl-xL primary | Mcl1 Noxa PPI
O=C(NN1C(=O)/C(=C/c2ccc(O)c([N+](=O)[O-])c2)SC1=S)c1ccccc1Cl | -0.5 | -32.2 | 2.0 | -35.1 | -20.3 | 32.5
O=C(Nc1ccc2nsnc2c1)N1CCCCC1 | -6.2 | -0.5 | -4.0 | 0.2 | 5.0 | 13.8
CC(=O)Nc1ccc(NC(=O)CCCCCN2C(=O)c3ccccc3C2=O)cc1 | -19.0 | 14.7 | -4.0 | 6.5 | 5.5 | -4.6
Cc1cccc2c1c1ccc3c(c1n2C)C(=O)C=CC3=O | 40.1 | . | . | . | . | 108.5*
CC(=O)Nc1ccc(C)c(NC(=S)Nc2ccc(F)cc2)c1 | -31.0 | 8.9 | . | 14.5 | 6.0 | 15.8
COC(=O)NNC(=O)C(C)Oc1ccc(Cl)cc1Cl (stereo not given) | -12.2 | 2.2 | 0.0 | 7.2 | 4.8 | 1.9
Cc1cc(C)cc(NC(=O)COC(=O)c2cccc(S(=O)(=O)N3CCCCC3)c2)c1 | . | -14.2 | . | -0.8 | -11.5 | .
O=C(Nc1ccc2nc(-c3ccco3)c(-c3ccco3)nc2c1)NC1CC1 | 29.2 | . | 21.0 | . | . | 102.3*
COc1ccc(-n2c(Cc3cccn3C)nnc2SCC(=O)NCc2ccccc2Cl)cc1 | 64.8* | 2.8 | -1.0 | -5.9 | -2.3 | -6.3
C=CCn1c(SCC(=O)Nc2sccc2C(N)=O)nc2ccccc2c1=O | 1.8 | -4.8 | -2.0 | -2.1 | 0.8 | 7.4
COC(=O)C1=C(CCc2ccccc2)NC(=O)NC1c1ccc(Cl)cc1 (stereo not given) | . | -4.8 | . | 0.1 | 0.3 | .
O=C(Cn1ccccc1=O)NCc1ccc(F)cc1 | . | 0.4 | . | 0.3 | 2.8 | .
C=C(C)CNC(=S)N=Nc1c(O)[nH]c2ccc([N+](=O)[O-])cc12 | 17.4 | 15.3 | 2.0 | 2.7 | 21.0 | 65.5*
COc1ccccc1CCC(=O)OCC(=O)NC1CC1 | . | -1.7 | . | -1.5 | -0.6 | .
C/C(=N/O)c1ccc2c(c1)OCCOCCOc1cc(/C(C)=N/O)ccc1OCCOCCO2 | 21.1 | 2.0 | 0.0 | 0.8 | 2.9 | 59.3*
CCCC1c2ccc(C)n2CCN1C(=O)Nc1ccccc1Cl (stereo not given) | -40.7 | 44.6* | -7.0 | 21.4 | 40.8* | 3.5
Cc1ccc(C(=O)N2CCn3c(C)ccc3C2C)cc1 (stereo not given) | -24.6 | 42.4* | -2.0 | 14.9 | 43.1* | -6.5
CCCCN(C(=O)CSc1nnc(-c2ccccc2OC)n1C)c1c(N)n(Cc2ccccc2)c(=O)[nH]c1=O | -21.8 | -21.1 | -1.0 | 4.2 | -4.6 | 28.5
COc1ccc(NS(=O)(=O)c2ccc(O)c(NC(=O)c3cc4c(C)nn(-c5ccc(F)cc5)c4s3)c2)cc1 | 6.6 | -1.9 | 2.0 | 5.2 | 7.3 | 65.3*
Oc1ccc(-c2nnc(Nc3cccc(O)c3)c3ccccc23)cc1 | -2.5 | -1.9 | . | 6.7 | 3.4 | 60.5*
O=C(O)c1c[nH]c2c(C(F)(F)F)cccc2c1=O | 53.4* | -0.5 | -1.0 | -4.0 | 0.9 | 6.9
COc1ccccc1C(=O)N=Nc1c(O)[nH]c2ccc([N+](=O)[O-])cc12 | -9.8 | . | 26.0 | . | . | 78.3*
COc1cc2c(cc1NC(=O)C(C)OC(=O)c1ccc(S(=O)(=O)Nc3ccccc3Cl)cc1)oc1ccccc12 (stereo not given) | -21.5 | -4.4 | -5.0 | 5.0 | -0.8 | 1.8
COc1ccc2c(c1O)Cc1ccccc1C2=O | 1.8 | 21.4 | 0.0 | 8.8 | 22.6 | 51.6*
Cc1nc(-c2ccccc2)sc1C(=O)CSc1ccc(Br)cc1 | -2.3 | 1.0 | -2.0 | -4.1 | -0.9 | -14.9
SMILES | Mcl1-Bid inh | MCL1 BIM primary | Bim-Mcl-1 | GLD-1 RNA inh | Bcl-xL primary | Mcl1 Noxa PPI
CN(C)/C=C\C(=C/C(=O)C(F)(F)F)Nc1ccccc1Oc1ccccc1 | -11.8 | -10.6 | 0.0 | -1.4 | -4.5 | 67.3*
COc1cc(/C=N/Nc2nc(C)nc3c2cnn3-c2ccccc2)ccc1O | 27.4 | . | 7.0 | . | . | 73.8*
O=C(c1cccc(Cl)c1)N1CCN(Cc2ccncc2)CC1 | 32.6 | . | -6.0 | . | . | 18.6
N#Cc1c(Cl)nc(N/N=C/c2ccccc2)c(Cl)c1Cl | 2.4 | 4.2 | -4.0 | -3.2 | -3.5 | 41.4
O=C(CSc1ccsc1[N+](=O)[O-])Nc1cccc(F)c1 | -47.3 | . | 0.0 | . | . | 97.9*
CC1(C)OC(C)(C)/C(=C/Nc2ccc(O)cc2)C1=O | -32.9 | 21.3 | 15.0 | 6.1 | 14.3 | 57.0*
COc1ccc(C(CC(=O)N2CCN(c3ccccc3)CC2)c2c(OC)cc(OC)c3c(-c4ccccc4)cc(=O)oc23)cc1 (stereo not given) | -48.5 | . | . | . | . | 3.5
COc1cc(C(C)=O)ccc1OCC(O)CNCC1(N2CCCCC2)CCCCC1 (stereo not given) | 5.0 | 0.1 | -1.0 | 3.2 | -1.8 | 25.2
Cc1ccc(S(=O)(=O)NNc2ccccc2)cc1 | 64.1* | 14.1 | -2.0 | 5.0 | 9.1 | 19.3
Cn1c(CNc2ccc(Cl)cc2)nc2ccccc21 | -40.0 | -2.5 | 0.0 | 2.7 | 4.4 | -4.5
Cc1ccc(C)c(OCC(=O)N(C)CC(=O)Nc2ccc(Cl)c(C(F)(F)F)c2)c1 | . | -0.3 | . | 1.1 | -0.6 | .
COc1ccc(/C=C2\SC(=S)N(CCC(=O)NC3=NCCS3)C2=O)cc1OC | 21.9 | 11.4 | 0.0 | 3.0 | 3.1 | 55.6*
CCOc1ccc(-n2c(SCC(=O)Nc3ccc(Br)cc3)nc3n[nH]c(C)c3c2=N)cc1 | 57.9* | 9.6 | -1.0 | 6.7 | 4.6 | 50.7*
CNC(=O)c1ccc(Nc2nnc(-c3ccc(O)cc3)c3ccccc23)cc1 | . | 2.8 | . | -9.6 | 7.0 | .
COCCCn1c(=O)/c(=C\c2ccccc2OC(F)F)s/c1=C(/C#N)C(=O)NC(C)C | 2.7 | -3.1 | 13.0 | -11.3 | -4.6 | 10.7
O=C(COC(=O)C1CC(=O)N(Cc2ccccc2)C1)c1ccc(Br)cc1 (stereo not given) | -26.3 | -1.2 | -8.0 | 3.9 | 1.1 | 11.4
CN=C(c1ccco1)n1c(=S)nc(-c2ccco2)n(C)c1=S | -10.4 | 33.9 | -15.0 | 9.3 | 33.4* | 30.1
O=C(c1ccccc1F)N1CCN(Cc2ccccc2F)CC1 | 59.4* | 6.9 | -3.0 | -0.6 | 2.9 | 30.5
O=C(Cn1c(O)c(/C=C2\C=Nc3ccccc32)sc1=O)N1CCOCC1 | -21.3 | 8.9 | 3.0 | 2.2 | 3.9 | 0.6
